Several values for one entry are separate records, joined by “and”; a condition that tells them apart may be missing. Equal entries are not always repeated. Results filed as inconclusive are left out. Activity calls are given as the source filed them. Calls come from the whole dose curve; as a rule, active = well fitted curve in the direction sought with a large enough effect; inconclusive = small, poorly fitted or top-dose-only effect, or another doubt; inactive = no such curve, though single readings can be large; an effect the other way counts as inactive or inconclusive.
Assay: qHTS Assay for Identifying Gametocytocidal Compounds (AID 743244); note: potency is the fitted concentration of half-maximal effect;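 for max response: actives lower the fluorescent signal which means gametocytes are killed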
Conditions: P. falciparum 3D7 stage III-V gametocytes, alamarBlue, 72 h; max response: hits give low values
Summary of the method: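 Compounds are pinned into medium, gametocytes (stage III–V, 3D7, 20,000 cells/well) added, and plates held 72 h at 37 °C in 5% CO2. AlamarBlue follows for 24 h before fluorescence reading.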
% is set by controls: 0 for no effect and ±100 for the full control effect.

SMILES | max response | Potency
CSc1nc2cc(Oc3cccc(Cl)c3Cl)c(Cl)cc2[nH]1 | 0.358% (inactive) | 
C[C@H]1O[C@@H](O[C@H]2[C@@H](O)C[C@H](O[C@H]3[C@@H](O)C[C@H](O[C@H]4CC[C@@]5(C)[C@H](CC[C@@H]6[C@@H]5C[C@@H](O)[C@]5(C)[C@@H](C7=CC(=O)OC7)CC[C@]65O)C4)O[C@@H]3C)O[C@@H]2C)C[C@H](O)[C@@H]1O | -13.6% (inactive) | 
O=C(CCCN1CCC(C(=O)c2ccc(F)cc2)CC1)c1ccc(F)cc1 | 18.4% (inactive) | 
C=C1CC[C@H](O)CC1=C/C=C1\CCC[C@]2(C)[C@@H]([C@H](C)CCCC(C)(C)O)CC[C@@H]12 | -5.02% (inactive) | 
CCN(CC)CCC(=O)N1c2ccccc2Sc2ccc(C(F)(F)F)cc21 | -16% (inactive) | 
Cc1c(N)nc([C@H](CC(N)=O)NC[C@H](N)C(N)=O)nc1C(=O)N[C@H](C(=O)N[C@H](C)[C@@H](O)[C@H](C)C(=O)N[C@H](C(=O)NCCc1nc(-c2nc(C(=O)NCCCCN=C(N)N)cs2)cs1)[C@@H](C)O)[C@@H](O[C@@H]1O[C@@H](CO)[C@@H](O)[C@H](O)[C@@H]1O[C@H]1O[C@H](CO)[C@@H](O)[C@H](OC(N)=O)[C@@H]1O)c1cnc[nH]1 | -1.54% (inactive) and 0.24% (inactive) | 
C=C1[C@H](CO)[C@@H](O)C[C@@H]1n1cnc2c(=O)[nH]c(N)nc21 | 18.1% (inactive) | 
C=C[C@]1(C)C[C@@H](OC(=O)CSCCN(CC)CC)[C@]2(C)[C@H](C)CC[C@]3(CCC(=O)[C@H]32)[C@@H](C)[C@@H]1O | -4.45% (inactive) | 
CCN(CC)CCOc1ccc2nc(N(C)C)sc2c1 | -4.7% (inactive) | 
CN[C@@H]1[C@H](O[C@H]2[C@H](O[C@H]3[C@H](O)[C@@H](O)[C@H](N=C(N)N)[C@@H](O)[C@@H]3N=C(N)N)O[C@@H](C)[C@]2(O)CO)O[C@@H](CO)[C@H](O)[C@H]1O | 8.75% (inactive) | 
CO[C@H]1O[C@@H]2O[C@@]3(C)CC[C@H]4[C@H](C)CC[C@@H]([C@H]1C)[C@@]24OO3 |  | 0.0833 µM (active)
CN(C)CCCSc1ccccc1NC(=O)/C=C/c1ccccc1 | -4.09% (inactive) | 
CC(C)=CCC/C(C)=C/CC/C(C)=C/CC/C(C)=C/CC1=C(C)C(=O)c2ccccc2C1=O |  | 7.94 µM (active)
C=C1C(CCl)(CCl)C2(Cl)C(Cl)C(Cl)C1(Cl)C2(Cl)Cl (configuration not stated) | -0.376% (inactive) | 
O=C1/C(=C\c2cccs2)CCC/C1=C\c1cccs1 | 5.47% (inactive) | 
CCN(CC)CCC(=O)N1c2ccccc2Sc2ccc(Cl)cc21 | 2.51% (inactive) | 
COc1ccccc1N1CCN(CCCC(=O)c2ccc(F)cc2)CC1 | 18% (inactive) | 
CCCCCCCCCCCCCCCCOCCOCCOCCOCCOCCOCCOCCOCCOCCOCCOCCOCCOCCOCCOCCOCCOCCOCCOCCOCCO | -3.08% (inactive) | 
CCCc1nc(C(C)(C)O)c(C(=O)OCc2oc(=O)oc2C)n1Cc1ccc(-c2ccccc2-c2nn[nH]n2)cc1 | 48.2% (inactive) | 
CS(=O)(=O)c1ccc([C@@H](O)[C@@H](COC(=O)CN)NC(=O)C(Cl)Cl)cc1 | 0.65% (inactive) | 
O=C(O)CCC(=O)c1ccc(-c2ccccc2)cc1 | 1.84% (inactive) | 
C#C[C@]1(O)CC[C@H]2[C@@H]3CCC4=C(CCC(=O)C4)[C@H]3CC[C@@]21C | 12.4% (inactive) | 
COc1ccc2nc(NC(=O)Nc3ccccc3)sc2c1 | -0.997% (inactive) | 
N[C@@H](Cc1cc(I)c(Oc2ccc(O)c(I)c2)c(I)c1)C(=O)O | 3.17% (inactive) | 
CC(CN1c2ccccc2Sc2cccnc21)N(C)C (configuration not stated) | 4.99% (inactive) | 
O=c1n(CC2CO2)c(=O)n(CC2CO2)c(=O)n1CC1CO1 (configuration not stated) | 6.57% (inactive) | 

Assay: qHTS assay for cell viability of HEK293 cells (AID 743288); note: nearly all actives have a fitted effect of over 50% in size
Conditions: ATP luminescence (CellTiter-Glo), 18 h; max response: hits give low values
Summary of the method: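 Total intracellular ATP, measured with a luciferase-coupled reagent, indicates the number of viable HEK293 cells. Exposure to test chemicals lasts 18 h at 37 C in 1,536-well format at 2,000 cells/well.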

SMILES | max response
NC(N)=O | 0.964% (inactive)
N[C@@H](Cc1cc(I)c(Oc2ccc(O)c(I)c2)c(I)c1)C(=O)O | -8.83% (inactive)
O=c1n(CC2CO2)c(=O)n(CC2CO2)c(=O)n1CC1CO1 (configuration not stated) | -25.2% (inactive) and -21.7% (inactive)

Assay: qHTS assay for cell viability of the p53RE-bla HCT-116 cell line (AID 743292); note: nearly all actives have a fitted effect of over 55% in size
Conditions: p53RE-bla HCT-116 viability, ATP luminescence, 16 h; series mostly up to 95 µM; activity change, negative = cytotoxicity: at the top concentration
Summary of the method: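 Compound-exposed HCT-116 (p53RE-bla) cells, 4,000 per well, were kept 16 h at 37 C following a 5 h preincubation. Cell number was estimated from total ATP by CellTiter-Glo luminescence read after 30 min at room temperature.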

SMILES | activity change, negative = cytotoxicity | outcome
NC(N)=O | 2.33% (inactive) | 
C=C(C)C1CC=C(C)CC1 (configuration not stated) |  | inactive
CC[C@H]1OC(=O)[C@H](C)[C@@H](O[C@H]2C[C@@](C)(OC)[C@@H](O)[C@H](C)O2)[C@H](C)[C@@H](O[C@@H]2O[C@H](C)C[C@H](N(C)C)[C@H]2O)[C@](C)(O)C[C@@H](C)CN(C)[C@H](C)[C@@H](O)[C@]1(C)O | -8.83% (inactive) | 
C[Si](C)(C)O[Si](C)(C)C | 6.88% (inactive) | 
OB(O)O |  | inactive
N[C@@H](Cc1cc(I)c(Oc2ccc(O)c(I)c2)c(I)c1)C(=O)O | -3.99% (inactive) | 
CC1=CC(=O)NS(=O)(=O)O1 |  | inactive
O=c1n(CC2CO2)c(=O)n(CC2CO2)c(=O)n1CC1CO1 (configuration not stated) |  | inactive

— PubChem BioAssay (NCATS)
